Consider 30 compounds from PubChem BioAssay (NCATS).

Assay [1] has as its target Calcium and integrin-binding protein 1 (Homo sapiens) (UniProt Q99828). Briefly: Primary qHTS for Identification of Calcium Integrin Binding Protein 1 (CIB1) Competitor (AID 1508620).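 Also: GST tagged CIB1 binding a fluorescein labelled alphaIIb integrin peptide tracer; top concentration of the series differs between compounds.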 The gist of the method: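 CIB1-GST (1 uM final) and compound incubated 15 min at room temperature before adding FITC-alphaIIb peptide tracer (100 nM final). Competition for binding read by fluorescence polarization (ex 480, em 540) after another 15 min at room temperature.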

For assay [2], the target named is Cytochrome P450 2C9 (Homo sapiens) (UniProt P11712). Briefly: Cytochrome P450 family 2 subfamily C member 9 (CYP2C9) small molecule antagonists: luciferase biochemical (cell-free) qHTS assay (AID 1645842; active = well fitted curve in the direction sought with a large enough effect in the repeat runs; an effect the other way counts as inactive or inconclusive; also: nearly all actives have a fitted effect of over 55% in size; also: potency is read from the fitted curve at half-maximal effect). The gist of the method: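 P450-Glo CYP2C9 system: proluciferin substrate with enzyme in mix containing 0.4% BSA, 10 min at room temperature, then NADPH regeneration solution added and incubated 1 h at 37C. Detection reagent stopped reaction; luminescence read after 20 min as RLU.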

Assay [3] can be described thus: Primary qHTS for inhibitors of nuclear receptor binding SET domain protein 2 (NSD2) in an isogenic RCH-ACV NSD2 p.E1099K mutant (9B) (AID 1645876). Also: nearly all actives have a fitted effect of over 70% in size. Also: potency is read from the fitted curve at half-maximal effect. In general terms: Quantitative high-throughput screening tests each substance at several concentrations.

Where “and” joins values, the source holds several entries; their conditions need not be identical. Equal values may be shown once. Results filed as inconclusive are left out. Calls of active or inactive are those of the source. Unless noted, calls follow the shape of the dose curve; as a rule, active = well fitted curve in the direction sought with a large enough effect; inconclusive = small, poorly fitted or top-dose-only effect, or another doubt; inactive = no such curve, though single readings can be large; an effect the other way counts as inactive or inconclusive.

Chain of Calcium and integrin-binding protein 1 (Homo sapiens) (Q99828 whole entry, looked up): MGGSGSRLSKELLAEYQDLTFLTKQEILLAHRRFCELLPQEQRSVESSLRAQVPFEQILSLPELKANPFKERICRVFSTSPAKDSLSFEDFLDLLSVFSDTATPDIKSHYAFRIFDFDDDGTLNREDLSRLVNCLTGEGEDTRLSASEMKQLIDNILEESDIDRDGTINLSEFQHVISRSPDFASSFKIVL
Chain of Cytochrome P450 2C9 (Homo sapiens) (P11712 whole entry, looked up): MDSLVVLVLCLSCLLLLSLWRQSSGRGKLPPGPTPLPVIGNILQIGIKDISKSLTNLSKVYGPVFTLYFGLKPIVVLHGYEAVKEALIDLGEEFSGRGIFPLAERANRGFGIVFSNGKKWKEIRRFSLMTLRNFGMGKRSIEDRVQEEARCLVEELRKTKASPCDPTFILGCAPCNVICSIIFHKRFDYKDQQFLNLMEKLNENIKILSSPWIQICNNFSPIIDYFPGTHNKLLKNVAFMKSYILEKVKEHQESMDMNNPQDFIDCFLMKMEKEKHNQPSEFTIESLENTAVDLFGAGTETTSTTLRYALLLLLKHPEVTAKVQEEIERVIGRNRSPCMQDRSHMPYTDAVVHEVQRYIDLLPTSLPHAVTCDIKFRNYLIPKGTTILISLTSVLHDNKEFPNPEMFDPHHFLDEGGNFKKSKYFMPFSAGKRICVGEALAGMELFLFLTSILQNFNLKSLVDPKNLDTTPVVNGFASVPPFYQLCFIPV

In the case of `COc1ccc(CNC(=O)c2sc3nc(C)cc(C)c3c2N)cc1`, in assay [1], the Potency entry was “inactive”. Besides, in assay [2], the Potency is 3.79 µM (active).

Turning to `Cn1ncnc1COc1nn2c(-c3cc(F)ccc3F)nnc2cc1C(C)(C)C`, in assay [1], the Potency result was “inactive”. In addition, the Potency in assay [2] was 9.52 µM (active).

With `COCCN1CCN(Cc2ccc(-c3n[nH]c4c3C(=O)c3c(NC(=O)NN5CCOCC5)cccc3-4)cc2)CC1`, in assay [1], the Potency result is “inactive”. In addition, the Potency in assay [2] was 2.13 µM (active); in assay [3], 45.9 nM (active) and 59 nM (active).

As to `COc1ccc(C(=O)n2c(C)c(Cc3cccc(O[C@@H](C)C(=O)O)c3)c3cc(OC(F)(F)F)ccc32)cc1`, the Potency result in assay [1] and in assay [3] was “inactive” throughout. Besides, the Potency in assay [2] is 19 µM (active).

Consider `CC(C)NCC(C(=O)N1CCN(c2ncnc3c2C(C)CC3O)CC1)c1ccc(Cl)cc1` (stereo not drawn), for which the Potency entry in assay [1] and in assay [2] was “inactive” each time. In assay [3], the Potency was 1.83 µM (active).

On to `COc1ccc(CNC(=O)c2cc(-c3cncc(C)c3)ncc2-c2nccs2)nc1OC`, for which the Potency result in assay [1] and in assay [3] was “inactive” in each case. Further, in assay [2], the Potency was 4.25 µM (active).

As for `COc1ccccc1NC(=O)OCC1CCN(C(=O)OC(C)(C)C)CC1`, the Potency result in assay [1], in assay [2] and in assay [3] was “inactive” in each case.

Take `O=C(CSc1nc2c(c(=O)n1-c1ccccc1)SCC2)Nc1ccc(-c2ccccc2)cn1`: the Potency result in assay [1] is “inactive”. Moreover, the Potency in assay [2] is 0.379 µM (active); in assay [3] it was 0.0365 µM (active).

As for `CCCC1(c2ccccc2)NC(=O)N(CC(=O)N(C)Cc2c(F)cccc2Cl)C1=O` (stereo not drawn), the Potency entry in assay [1] and in assay [3] was “inactive” each time. Further, the Potency in assay [2] was 12 µM (active).

In the case of `Cc1cc(OCc2nnc(SC3CCCC3)n2-c2cccnc2)ccc1-c1ccc(S(C)(=O)=O)cc1`, the Potency entry in assay [1] was “inactive”. The Potency in assay [2] is 8.49 µM (active); in assay [3], 0.817 µM (active).

With `NC[C@@](O)(c1ccc(Cl)cc1)c1ccc(-c2cn[nH]c2)cc1`, the Potency result in assay [1] is “inactive”. The Potency in assay [2] was 1.2 µM (active); in assay [3], 6.49 µM (active) and 5.25 µM (active).

Take `Cc1cc(Nc2cc(N3CCN(C)CC3)nc(/C=C/c3ccccc3)n2)n[nH]1`: the Potency result in assay [1] and in assay [2] was “inactive” throughout. Besides, in assay [3], the Potency was 728 nM (active) and 934 nM (active).

For `CC(C)C(CO)Nc1nc(Nc2cc(N)cc(Cl)c2)c2ncn(C(C)C)c2n1` (stereo not drawn), the Potency result in assay [1] is “inactive”. The Potency in assay [2] was 0.536 µM (active); in assay [3], 6.49 µM (active).

In the case of `O=C(NCc1cccc(O)c1)Nc1nc(-c2ccncc2)cs1`, in assay [1], the Potency result was “inactive”. The Potency in assay [2] is 0.301 µM (active); in assay [3], 9.34 µM (active).

Turning to `CC(C)Oc1ccc(C(=O)NC(CNC(=O)CN(C)C)Cc2ccc(-c3cn4cccc(C(C)O)c4n3)cc2)cc1Cl` (stereo not drawn), in assay [1], the Potency entry was “inactive”. For the same compound, the figures for the Potency in assay [2] and in assay [3] were 13.5 µM (active) and 0.163 µM (active), respectively.

Regarding `COc1cc(Br)c(Nc2nc(-c3c(C)nc4ncccn34)cs2)c(Br)c1`, in assay [1], the Potency entry was “inactive”. Besides, the Potency in assay [2] is 8.49 µM (active); in assay [3] it was 1.45 µM (active).

Take `Cc1cc(NC(=O)Nc2ccc(F)c(F)c2)n(-c2ccccc2)n1`: the Potency entry in assay [1] and in assay [3] was “inactive” in each case. For the same compound, the Potency in assay [2] is 12 µM (active).

With `O=C1CC2(CCCC2)[C@H](O)C(=O)N1CCCCN1CCN(c2ncccn2)CC1`, the Potency entry in assay [1] and in assay [3] was “inactive” in each case. For the same compound, in assay [2], the Potency is 10.7 µM (active).

Turning to `Cc1cc(C(=O)N2CCCCc3ccccc32)ccc1CNC(=O)N1CCC[C@H]1C(=O)N(C)C`, the Potency result in assay [1], in assay [2] and in assay [3] was “inactive” each time.

As to `O=C(NCc1ccc(S(=O)(=O)c2cc(F)cc(F)c2)cc1)c1ccc2nccn2c1`, the Potency result in assay [1], in assay [2] and in assay [3] was “inactive” each time.

Take `COc1ccc([C@H]2CNC(=O)C2)cc1OC1CCCC1`: the Potency entry in assay [1], in assay [2] and in assay [3] was “inactive” throughout.

On to `CC1(C)CC(=O)C2=C(C1)NC(=S)NC2c1cccc(O)c1` (stereo not drawn), for which the Potency result in assay [1] is “inactive”. Further, the results for the Potency in assay [2] and in assay [3] were 2.13 µM (active) and 0.728 µM (active), respectively.

For the compound `O=C(Nc1c(-c2cccs2)nc2ccccn12)c1ccc(Cl)cc1`, the Potency entry in assay [1] and in assay [3] was “inactive” throughout. The Potency in assay [2] is 15.1 µM (active).

Regarding `O=C(NCc1cccc(O)c1)c1cc2cc(F)ccc2[nH]1`, the Potency result in assay [1] was “inactive”. The Potency in assay [2] is 13.5 µM (active); in assay [3], 18.3 µM (active).

Take `COc1ncc2cc(C(=O)Nc3cc(C(=O)NCc4cccc(Cl)c4)ccc3Cl)c(=O)[nH]c2n1`: the Potency entry in assay [1] is “inactive”. The Potency in assay [2] is 19 µM (active); in assay [3], 6.51 µM (active).

Regarding `Cc1cc2c(F)c(Oc3ncnn4cc(OCC(C)O)c(C)c34)ccc2[nH]1` (stereo not drawn), the Potency entry in assay [1] was “inactive”. Besides, the figures for the Potency in assay [2] and in assay [3] were 12 µM (active) and 4.09 µM (active), respectively.

`COC(=O)N[C@@H](C)CNc1nccc(-c2cn(C(C)C)nc2-c2cc(Cl)cc(NS(C)(=O)=O)c2F)n1`: the Potency result in assay [1], in assay [2] and in assay [3] was “inactive” in each case.

With `COc1cc(C(=O)NC2CCN(C)CC2)ccc1Nc1ncc2c(n1)N(C1CCCC1)CC(F)(F)C(=O)N2C`, the Potency entry in assay [1] and in assay [2] was “inactive” throughout. Further, the Potency in assay [3] is 0.0205 µM (active).

For `COc1cc2nc(N3CCCC3)nc(NCCCCCN3CCCC3)c2cc1OC`, the Potency entry in assay [1] and in assay [2] was “inactive” in each case. The Potency in assay [3] was 4.59 µM (active).

`Cc1nc(NC(=O)N2CCCC2C(N)=O)sc1-c1csc(C(C)(C)C)n1` (stereo not drawn): the Potency result in assay [1] and in assay [2] was “inactive” throughout. The Potency in assay [3] was 4.59 µM (active).
